Assay outcomes as filed in PubChem BioAssay.
MARV entry inh – Marburg virus entry inhibition; Marburg virus pseudotyped entry inhibition, cell reporter; 1.8% of 300,000 active; Potency, µM (top dose mostly 37.8 µM), inactives show at the top dose activity change, negative = inhibition, usual class: inhibitors; calls by dose curve; tested in HEK293 cells; further: potency means the concentration at half of the fitted maximal effect; on the % scale 0 is the no-effect control and ±100 the full control effect
Shiga toxin inh – blocks Shiga toxin action in Vero cells; Vero cells, Shiga toxin protein synthesis inhibition reporter; inhibition, % at 38.7 µM; AID 2315; 9.2% of 290,000 active; in the data active means inhibition mostly above about 28%, no sharp cut-off; inactive means mostly below about 43%; further: 0% is about no effect
Cycloheximide cs – affects cycloheximide protein synthesis inhibition readout, counter-screen. 12% of 300,000 active. AID 2314. max response, %. cell reporter, cycloheximide protein synthesis inhibition counterscreen; in the data active means max response mostly above about 13%, no sharp cut-off; inactive means mostly below about 14%; further: read at 38.3 µM for the half of the compounds with a filed dose; 0% is about no effect
FMDV antiviral – blocks foot and mouth disease virus; FMDV antiviral cell-based qHTS; Potency, µM (doses to about 57.9 µM), for inactives: at the highest dose activity change, negative = inhibition, actives largely listed as inhibitors; 1.2% of 410,000 active; AID 1159524; calls by dose curve; tested in HEK293T cells; further: read-out not given here; potency means the concentration at half of the fitted maximal effect; on the % scale 0 is the no-effect control and ±100 the full control effect; nearly all actives have a fitted effect of over 45% in size
Lassa entry inh – Lassa virus entry inhibition | Lassa virus pseudotype entry inhibition, cell reporter | Potency, µM (doses to about 37.9 µM), for inactives: top-dose activity change, negative = inhibition, usual class: inhibitors | 1.2% of 300,000 active; calls by dose curve; tested in HEK293 cells; further: potency means the concentration at half of the fitted maximal effect; on the % scale 0 is the no-effect control and ±100 the full control effect; nearly all actives have a fitted effect of over 50% in size
HCV inh – inhibitors of hepatitis C virus infection; Huh7.5.1 HCVcc-Cre infection, luciferase reporter, 44 h; Potency, µM (series often up to 41.8 µM), inactives show top-dose activity change, negative = inhibition, hits mostly inhibitors; 3.4% of 340,000 active; AID 651820; active means well fitted inhibition curve with a large enough effect; inconclusive means small, poorly fitted or top-dose-only effect, or another doubt; inactive means no such curve, though single readings can be large or run the other way; further: potency means the concentration at half of the fitted maximal effect; on the % scale 0 is the no-effect control and ±100 the full control effect
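After 44 h co-culture of compound, cells and HCVcc-Cre (~0.5 moi), substrate is added for 15 min at room temperature and luciferase measured over 15 sec. Cells were seeded at 1,000/well and pre-cultured 4 h.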
Active calls of the source: *; u = inconclusive; x = no result shown; + = active, no number; ! = not confirmed by another sample; [ ] = another dose, or the depositor's remark. Most compounds without a hit are left out; they make up all but 13% or so of the library.

SMILES	MARV entry inh	Shiga toxin inh	Cycloheximide cs	FMDV antiviral	Lassa entry inh	HCV inh
CN(Cc1ccc(Cl)cc1Cl)C(=O)c1cc(=O)c2ccccc2o1	1%[46.1 µM]	24	-1	0%	-2%	-12%
O=C(Cc1ccccc1)N/N=C/c1ccc[nH]1	x	28	-1	-16%	x	9%
CCCc1ccc(C(=O)CCC(=O)O)cc1	4%	65*	52*	65%	u	28%
Cc1cccc(C)c1Nc1oc(-c2ccccc2)nc1-c1ccccc1	-26%[14.2 µM]	x	x	x	x	x
CSc1ccc(C(=S)N2CCCC2)cc1	x	25	16*	20%	x	21%
O=C(O)c1cccc(NC(=O)c2ccccc2NC(=O)c2ccco2)c1	x	-2	-1	-16%	x	1%
CCOc1cccc2cc(-c3csc(NC(=O)CCC(=O)NCCCN4CCC(C)CC4)n3)c(=O)oc12	x	83*	41*	x	x	x
Cc1cccc(-n2nnnc2SCn2nnc3ccccc3c2=O)c1	3%	53	23*	13%	2%	-29%
CCCC1Oc2ccccc2C(=O)N(CC(=O)c2ccc3c(c2)OCCO3)C1=O (stereo not drawn)	u	29	21*	9%	u	7%
CN(CC(=O)Nc1ccccc1Cl)C(=O)CSc1ncc(C(F)(F)F)cc1Cl	5%	-5	0	0%	4%	3%
COc1cc(NC2c3ncccc3C(=O)N2Cc2ccco2)cc(OC)c1 (stereo not drawn)	-11%	-1	9	4%	-32%	1%
Cc1ccc(C(=O)c2coc3ccc(O)cc23)cc1	x	41*	34*	-8%	x	-11%
COc1ccc(/C=N/Nc2nc(-c3cccc(S(=O)(=O)N4CCCC4)c3)cs2)cc1OC	u	+	15	u	-9%	10µM*
O=C(Nc1ccccc1)c1cccc(NC(=O)c2ccco2)c1	-18%[46.1 µM]	x	x	-14%	-3%[46.1 µM]	-10%
C=Cc1cccc(NC(=O)c2ccc(NC(=O)c3ccco3)cc2)c1	x	35*	19*	-5%	x	11µM*
CC(C)(C)c1ccc(C(O)c2ncc(-c3ccccc3Cl)[nH]2)cc1 (stereo not drawn)	x	x	x	29%	x	x
COc1cc2c(c(OC)c1O)-c1ccc(OC)c(=O)cc1C(NC(=O)C(F)(F)F)CC2 (stereo not drawn)	u	x	x	-10%	u	-10%
O=C(CCl)Nc1ccc(N2CCCCCC2)cc1	u	58	20*	-12%	u	u
COc1ccc(CCCNC(=O)C2CCC(=O)N(CCCN3CCCC3=O)C2)cc1 (stereo not drawn)	x	-4	-1	4%	x	4%
CC(C)OC(=O)c1cc(-c2ccc(C=O)o2)ccc1Cl	0%	21	11*	-18%	-7%	8%
Cc1cccc(C)c1OCC(=O)Nc1ccc(NC(=O)c2ccco2)cc1	0%[46.1 µM]	-1	9	-8%	6%[46.1 µM]	-23%
COc1ccc(Cn2c(=O)[nH]c3cc(C(=O)N4CCN(Cc5ccccc5)CC4)ccc3c2=O)cc1	u	11	-1	14µM*	-14%	u
COc1ccc(N2CCN(C(=O)COC(=O)c3ccccc3OCc3ccc(F)cc3)CC2)cc1	u	x	x	-29%	-16%	u
CCc1ccc(NC(=O)COC(=O)c2ccc(Cl)c(S(=O)(=O)N3CCCCCC3)c2)cc1	2%	-4	-3	0%	9%	8%
COc1ccc(Cl)cc1CN1C(=O)NC2(CCCCCC2)C1=O	-9%[46.1 µM]	14	5	-6%	22%[46.1 µM]	19%
SMILES	MARV entry inh	Shiga toxin inh	Cycloheximide cs	FMDV antiviral	Lassa entry inh	HCV inh
Cc1ccccc1-c1nc2ccccc2c(=O)o1	x	x	x	-21%	x	x
Cc1cnc(NC(=O)CSc2nc3ccccc3s2)s1	-4%	0	15	-17%	-9%	13%
CN(Cc1cnc2nc(N)nc(N)c2n1)c1ccc(C(=O)N[C@@H](CCC(=O)O)C(=O)O)cc1	0.04µM*!	x	x	u	u	u
O=C(c1sc2ccccc2c1Cl)N(Cc1cccs1)C1CCS(=O)(=O)C1 (stereo not drawn)	x	-6	-6	-21%	x	-26%
Nn1c(Nc2ccccc2)nc2sc3c(c2c1=O)CCCC3	-3%	43	21*	8%	26%	u
COCCNC(=O)/C(C#N)=C/C=C/c1ccccc1	u	43	17*	13%	-3%[46.1 µM]	-3%
CCN(CC)C(=O)/C(=C/c1ccc2c(c1)OCO2)NC(=O)c1ccc(Br)cc1	2%	-10	-2	86%	7%	u
Cc1ccc(C)c2[nH]c(=O)c(C(c3nnnn3Cc3ccco3)N3CCc4ccccc4C3)cc12 (stereo not drawn)	u	78*	27*	u	u	u
COc1ccc(CNC(=O)CSc2nnc(-c3cccnc3)n2N)cc1	u	-24	-1	7%	-1%	10%
CCOc1cccc2cc(-c3csc(NC(=O)CCC(=O)NCCN4CCCCC4C)n3)c(=O)oc12 (stereo not drawn)	u	76	40*	81%	u	u
CNC(=S)N1CCN(c2nc(-c3ccc(F)cc3)cs2)CC1	x	20	13*	-18%	x	u
Cc1ccccc1C(OCCN(C(C)C)C(C)C)c1ccccc1 (stereo not drawn)	u	3	-2	u	4µM*	-2%
COc1cccc(/C=N/NC(=S)NC2CC3CC2C2C=CCC32)c1O (stereo not drawn)	u	87*	35*	37%	9%	5%
COc1ccccc1N1CCN(c2ncnc3c2cnn3-c2cc(Cl)ccc2C)CC1	x	x	x	11µM*	-8%[46.1 µM]	x
Cc1cccc(NC(=O)Cc2nnc(NC(=O)Nc3ccccc3F)s2)c1	x	-7	-1	6%	x	-12%
Cc1cccc2[nH]c(-c3ccc(NC(=O)c4ccco4)cc3)nc12	u	126*	32*	21%	u	-12%
C/C(=N/Nc1ccc([N+](=O)[O-])cc1)c1ccc(C)cc1C	-46%	94*	42*	16%	-15%	u
COc1ccccc1-c1ccc2ncnc(NC3CC3)c2c1	x	x	x	-22%	x	x
COc1ccc(CCC(=O)N2CCCC(Nc3ccc(C)c(C)c3)C2)cc1OC (stereo not drawn)	x	-7	23*	-7%	x	-11%
Cc1ccc(C)c(S(=O)(=O)N2CCN(c3nc(-c4cccnc4)nc4ccccc34)CC2)c1	x	x	x	u	x	11µM*
CCOC(=O)COc1nc2c(c(-c3ccco3)c1C#N)CCc1ccccc1-2	-22%[46.1 µM]	42*	19	-24%	-14%	-25%
Cc1cccc(N2CCC(N=CN(C)C)=N2)c1	u	100*	41*	24%	-10%[46.1 µM]	-5%
CCCc1cc(C(=O)Nc2ccc(C(=O)c3ccc(C)cc3)cc2)n(C)n1	u	-8	18	-29%	u	10µM*
CCc1ccc(NC(=O)C2C3CCC(O3)C2C(=O)O)cc1 (stereo not drawn)	x	-14	5	19%	x	-1%
COc1ccc(Br)cc1/C=N/Nc1ccccn1	x	11	3	-12%	x	11µM*
Cn1ccc(C(=O)N/N=C/c2ccncc2)n1	-21%[46.1 µM]	28*	32*	8%	u	7%
COc1ccccc1CCNC(=O)C1CCC(=O)N(Cc2ccccc2OC)C1 (stereo not drawn)	17%	23	15*	-8%	21%	22%
